In PubChem BioAssay (NCATS):
Where “and” joins values, the source holds several entries; their conditions need not be identical. Equal entries are not always repeated. Records with an inconclusive call do not appear. Calls of active or inactive are those of the source. Calls follow the shape of the dose curve; as a rule, active = well fitted curve in the direction sought with a large enough effect; inconclusive = small, poorly fitted or top-dose-only effect, or another doubt; inactive = no such curve, though single readings can be large; an effect the other way counts as inactive or inconclusive.

What was measured:
KB-3-1 = assay: Cytotoxic Profiling of Annotated Libraries Using Quantitative High-Throughput Screening (AID 1296008); details: Five cell lines viability, CellTiter-Glo ATP luminescence, 48-72 h; max response: active compounds read low; also: nearly all actives have a fitted effect of over 60% in size; also: potency is read from the fitted curve at half-maximal effect; as to max response: % is scaled to controls: 0 for no effect and ±100 for the full control effect
Outline: (§1)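 Compounds were pin-transferred onto cells and incubated 48 or 72 hr at 37 degree Celsius, 95% humidity. CellTiter-Glo was added, plates sat 10 min at room temperature, then ATP-coupled luminescence was imaged as the viability read-out.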

NIH3T3 = assay: as above; details: Five cell lines viability, CellTiter-Glo ATP luminescence, 48-72 h; max response: active compounds read low
Outline: as §1

HACAT = assay: qHTS assay to identify novel small-molecules to repurpose for Merkel cell carcinoma treatment (AID 1296009); details: MCC and control cell lines, CellTiter-Glo viability, 72 h; at 44.8 µM (top of the series) unless noted; also: nearly all actives have a fitted effect of over 60% in size
Outline: (§2)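 qHTS format: cells treated with library compounds in DMSO across 8 (NPC) or 11 (MIPE) concentrations. Readout after 72 hr at 37 degree celsius was CellTiter-Glo luminescence.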

HEK293T [1] = assay: as above; details: MCC and control cell lines, CellTiter-Glo viability, 72 h; series mostly up to 44.8 µM
Outline: as §2

C33A = assay: Primary qHTS to identify gynecologic anti-cancer compounds using libraries of approved drugs and bioactive compounds (AID 1345084); details: Gynecologic cancer cell panel viability, ATPlite luminescence, 48 h; series mostly up to 57.5 µM; also: % is scaled to controls: 0 for no effect and ±100 for the full control effect; nearly all actives have a fitted effect of over 55% in size
Outline: (§3)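 Cells, 1,000 per well, plated 16 h, then exposed 48 h at 37 C to compounds. Viability by ATPlite luminescence after 15 min at room temperature.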

CAOV3 = assay: as above; details: Gynecologic cancer cell panel viability, ATPlite luminescence, 48 h; series mostly up to 57.5 µM
Outline: as §3

CASKI = assay: as above; details: Gynecologic cancer cell panel viability, ATPlite luminescence, 48 h; series mostly up to 57.5 µM
Outline: as §3

Es-2 = assay: as above; details: Gynecologic cancer cell panel viability, ATPlite luminescence, 48 h; series mostly up to 57.5 µM
Outline: as §3

HeLa = assay: as above; details: Gynecologic cancer cell panel viability, ATPlite luminescence, 48 h; series mostly up to 57.5 µM
Outline: as §3

Hek293T [2] = assay: as above; details: Gynecologic cancer cell panel viability, ATPlite luminescence, 48 h, control line for the selectivity index; series mostly up to 57.5 µM
Outline: as §3

JEG-3 = assay: as above; details: Gynecologic cancer cell panel viability, ATPlite luminescence, 48 h; series mostly up to 57.5 µM
Outline: as §3

OV90 = assay: as above; details: Gynecologic cancer cell panel viability, ATPlite luminescence, 48 h; series mostly up to 57.5 µM
Outline: as §3

PA-1 = assay: as above; details: Gynecologic cancer cell panel viability, ATPlite luminescence, 48 h; series mostly up to 57.5 µM
Outline: as §3

CC(=C/C(=O)O)/C=C/[C@]1(O)[C@@]2(C)CO[C@]1(C)C[C@H](O[C@@H]1O[C@H](CO)[C@@H](O)[C@H](O)[C@H]1O)C2
inactive: max response (KB-3-1) 0.594% | max response (NIH3T3) -8.59% | outcome (HACAT) inactive [at 17.4 µM] | Potency (HEK293T [1]) | Potency (C33A) | Potency (CAOV3) | Potency (CASKI) | Potency (Es-2) | Potency (HeLa) | Potency (Hek293T [2]) | Potency (JEG-3) | Potency (OV90) | Potency (PA-1)

CC1(C)CCC[C@@]2(C)[C@H]1[C@H](O)C=C1COC(=O)[C@@]12O
inactive: max response (KB-3-1) 4.4% | max response (NIH3T3) 2.05% | outcome (HACAT) | Potency (HEK293T [1]) | Potency (C33A) | Potency (CAOV3) | Potency (CASKI) | Potency (Es-2) | Potency (HeLa) | Potency (Hek293T [2]) | Potency (JEG-3) | Potency (OV90) | Potency (PA-1)

CCCOc1ccn2c(C(C)=O)cc(-c3ccccc3S(C)(=O)=O)c2c1
inactive: max response (KB-3-1) 3.55% | max response (NIH3T3) -3.04% | outcome (HACAT) | Potency (HEK293T [1]) | Potency (C33A) | Potency (CAOV3) | Potency (CASKI) | Potency (Es-2) | Potency (HeLa) | Potency (Hek293T [2]) | Potency (JEG-3) | Potency (OV90) | Potency (PA-1)

COc1ccc([C@H]2Cc3cccc(O)c3C(=O)O2)cc1
inactive: max response (KB-3-1) 9.62% | outcome (NIH3T3) | outcome (HACAT) | Potency (HEK293T [1]) | Potency (C33A) | Potency (CAOV3) | Potency (CASKI) | Potency (Es-2) | Potency (HeLa) | Potency (Hek293T [2]) | Potency (JEG-3) | Potency (OV90) | Potency (PA-1)

CCOC(=O)c1c(C)nn(-c2cccc([N+](=O)[O-])c2)c1C
inactive: max response (KB-3-1) 0.772% | max response (NIH3T3) 3.21% | outcome (HACAT) | Potency (HEK293T [1]) | Potency (C33A) | Potency (CAOV3) | Potency (CASKI) | Potency (Es-2) | Potency (HeLa) | Potency (Hek293T [2]) | Potency (JEG-3) | Potency (OV90) | Potency (PA-1)

Cc1cccc(-c2[nH]c(CNc3ccccc3F)nc2-c2ccc3ncnn3c2)n1
inactive: max response (KB-3-1) 6.62% | outcome (HACAT) | Potency (HEK293T [1]) | Potency (C33A) | Potency (CAOV3) | Potency (CASKI) | Potency (Es-2) | Potency (HeLa) | Potency (Hek293T [2]) | Potency (JEG-3) | Potency (OV90) | Potency (PA-1)
active: Potency (NIH3T3) 7.31 µM

CC(C)c1ccc(CC(=O)N2CCC[C@@H](c3cccc(OC(C)(C)C(=O)O)c3)C2)cc1
inactive: outcome (KB-3-1) | max response (NIH3T3) -2.06% | outcome (HACAT) | Potency (HEK293T [1]) | Potency (C33A) | Potency (CAOV3) | Potency (CASKI) | Potency (Es-2) | Potency (HeLa) | Potency (Hek293T [2]) | Potency (JEG-3) | Potency (OV90) | Potency (PA-1)

CCCCN(CCCC)C(=O)CN1C[C@H](c2ccc3c(c2)OCO3)[C@@H](C(=O)O)[C@@H]1c1ccc(OC)cc1
inactive: outcome (KB-3-1) | max response (NIH3T3) 2.42% and 5% | outcome (HACAT) | Potency (HEK293T [1]) | Potency (C33A) | Potency (CAOV3) | Potency (CASKI) | Potency (Es-2) | Potency (HeLa) | Potency (Hek293T [2]) | Potency (JEG-3) | Potency (OV90) | Potency (PA-1)

C[C@@H]1O[C@@H](OC[C@H]2O[C@@H](OCC3CCC4CC3C4(C)C)[C@H](O)[C@@H](O)[C@@H]2O)[C@H](O)[C@H](O)[C@H]1O (stereo partly drawn)
inactive: max response (KB-3-1) 6.44% | max response (NIH3T3) -1.43% | outcome (HACAT) inactive [at 17.4 µM] | Potency (HEK293T [1]) | Potency (C33A) | Potency (CAOV3) | Potency (CASKI) | Potency (Es-2) | Potency (HeLa) | Potency (Hek293T [2]) | Potency (JEG-3) | Potency (OV90) | Potency (PA-1)

CC(=O)NCCCCn1c2c(c3ccccc31)C(=O)NCC2
inactive: outcome (KB-3-1) | outcome (NIH3T3) | outcome (HACAT) | Potency (HEK293T [1]) | Potency (C33A) | Potency (CAOV3) | Potency (CASKI) | Potency (Es-2) | Potency (HeLa) | Potency (Hek293T [2]) | Potency (JEG-3) | Potency (OV90) | Potency (PA-1)

COC(=O)C1=COC(O[C@@H]2O[C@H](CO)[C@@H](O)[C@H](O)[C@H]2O)/C(=C\COC(=O)c2ccc(OC3OC(CO)C(O)C(O)C3O)c(OC)c2)C1CC(=O)OCCc1ccc(O)cc1 (stereo partly drawn)
inactive: outcome (KB-3-1) | max response (NIH3T3) 1.16% | outcome (HACAT) inactive [at 9.27 µM] | outcome (HEK293T [1]) inactive [at 9.27 µM] | activity change, negative = cytotoxicity (C33A) 7.7% [at 11.6 µM] | activity change, negative = cytotoxicity (CAOV3) -8.27% [at 11.6 µM] | activity change, negative = cytotoxicity (CASKI) 3.94% [at 11.6 µM] | activity change, negative = cytotoxicity (Es-2) 1.38% [at 11.6 µM] | activity change, negative = cytotoxicity (HeLa) 2.44% [at 11.6 µM] | activity change, negative = cytotoxicity (Hek293T [2]) 17.6% [at 11.6 µM] | activity change, negative = cytotoxicity (JEG-3) 2.03% [at 11.6 µM] | activity change, negative = cytotoxicity (OV90) 1.39% [at 11.6 µM] | activity change, negative = cytotoxicity (PA-1) -0.972% [at 11.6 µM]

CC(C)[C@H]1CCC(CO)=C[C@@H]1/C=C(\CO)C(=O)O
inactive: max response (KB-3-1) 7.99% | max response (NIH3T3) -1.04% | outcome (HACAT) | Potency (HEK293T [1]) | Potency (C33A) | Potency (CAOV3) | Potency (CASKI) | Potency (Es-2) | Potency (HeLa) | Potency (Hek293T [2]) | Potency (JEG-3) | Potency (OV90) | Potency (PA-1)

Oc1ccc([C@H]2COc3cc(O)ccc3C2)cc1
inactive: max response (KB-3-1) 0.946% | max response (NIH3T3) 3.41% | outcome (HACAT) | Potency (HEK293T [1]) | Potency (C33A) | Potency (CAOV3) | Potency (CASKI) | Potency (Es-2) | Potency (Hek293T [2]) | Potency (JEG-3) | Potency (OV90) | Potency (PA-1)

O=C1C[C@@H](c2ccc(O)cc2)Oc2cc(O)ccc21
inactive: max response (KB-3-1) 3.42% | max response (NIH3T3) 1.22% | outcome (HACAT) | Potency (HEK293T [1]) | Potency (C33A) | Potency (CAOV3) | Potency (CASKI) | Potency (Es-2) | Potency (HeLa) | Potency (Hek293T [2]) | Potency (JEG-3) | Potency (OV90) | Potency (PA-1)

NC(Cc1c[nH]c2ccccc12)C(=O)NC(CCC(=O)O)C(=O)O (stereo not drawn)
inactive: max response (KB-3-1) 5.6% | max response (NIH3T3) 1.77% | outcome (HACAT) | Potency (HEK293T [1]) | Potency (C33A) | Potency (CAOV3) | Potency (CASKI) | Potency (Es-2) | Potency (HeLa) | Potency (Hek293T [2]) | Potency (JEG-3) | Potency (OV90) | Potency (PA-1)

CC1CCC2(C)C(CC(O)C(O)C23CO3)C1(C)CCC1=CC(=O)OC1O (stereo not drawn)
inactive: max response (KB-3-1) 4.04% | max response (NIH3T3) 3.09% | outcome (HACAT) inactive; activator | Potency (HEK293T [1]) | Potency (C33A) | Potency (CAOV3) | Potency (CASKI) | Potency (Es-2) | Potency (HeLa) | Potency (Hek293T [2]) | Potency (JEG-3) | Potency (OV90) | Potency (PA-1)

COc1ccc(C2=CC(=O)OC2Cc2ccc(O)cc2)c(O)c1 (stereo not drawn)
inactive: max response (KB-3-1) 6.42% | max response (NIH3T3) 1.17% | outcome (HACAT) | Potency (HEK293T [1]) | Potency (C33A) | Potency (CAOV3) | Potency (CASKI) | Potency (Es-2) | Potency (HeLa) | Potency (Hek293T [2]) | Potency (JEG-3) | Potency (OV90) | Potency (PA-1)

CCOc1ccc(C(Nc2ccccn2)c2ccc3ccc(C)nc3c2O)cc1C (stereo not drawn)
inactive: max response (KB-3-1) -0.87% | max response (NIH3T3) -16.7% | outcome (HACAT) | Potency (HEK293T [1]) | Potency (C33A) | Potency (CAOV3) | Potency (CASKI) | Potency (Es-2) | Potency (HeLa) | Potency (Hek293T [2]) | Potency (JEG-3) | Potency (OV90) | Potency (PA-1)
